# Several values for one entry are separate records, joined by “and”; a condition that tells them apart may be missing. Equal entries are not always repeated. Records with an inconclusive call do not appear. Activity calls are given as the source filed them. Unless noted, the rule behind the calls is not given here.
# What was measured:
# [1] = target: GTPase HRas (Homo sapiens) (UniProt P01112); assay: inhibitors of GTP binding to wildtype Ras, dose response, biochemical, multiplex bead flow cytometry (AID 1335;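 active = fitted half-maximal concentration within 10 nM to 100 µM, steepness 0.5 to 2, significant signal drop, low assay interference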); conditions: bead-based flow cytometry, Bodipy-GTP binding to GST-Ras; at 100 µM (top of the series)
# [2] = yeast TOR pathway RPL19A-GFP modulators, primary screen, cell-based, S. cerevisiae, multiplex flow cytometry (AID 1862; in the data active = percent of DMSO control GFP below about 86%;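 note: lower values mimic rapamycin by blocking the RPL19A rise seen in DMSO cells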); conditions: S. cerevisiae RPL19A-GFP strain, flow cytometry fluorescence, 3 h; at 10 µM; stronger effect = lower value
# [3] = modulators of MEP2-GFP levels in yeast, primary screen, S. cerevisiae, multiplex flow cytometry (AID 1867;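 active = GFP response, as percent of the DMSO control, above the screen-wide mean plus 3 SD, about 139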;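 note: median GFP channel fluorescence of barcode-gated MEP2-GFP cells measured by flow cytometry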); conditions: S. cerevisiae MEP2-GFP strain, 3 h, at 10 µM, stronger effect = higher value
# [4] = modulators of CIT2-GFP expression in yeast, primary screen, S. cerevisiae, GFP fusion, multiplex flow cytometry (AID 1870;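 active = percent response above a set limit, the screen-wide mean plus 3 SD, cut at about 130% in these data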;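 note: barcoded CIT2-GFP strain pooled with four other GFP strains with rapamycin as positive control; median GFP fluorescence per well over plate mean of DMSO wells so 100% = DMSO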); conditions: 3 h, at 10 µM, stronger effect = higher value
# [5] = modulators of LAP4-GFP expression in yeast, primary screen, S. cerevisiae, multiplex flow cytometry (AID 1873;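 active = GFP signal, as percent of the solvent control, above the screen mean plus 3 SD, about 149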); conditions: 3 h, at 10 µM, stronger effect = higher value
# [6] = modulators of AGP1-GFP expression in yeast TOR pathway, primary screen, cell-based, multiplex flow cytometry, S. cerevisiae (AID 1887;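 active = GFP signal above the screen-wide mean plus 3 SD, that is over about 124.5% of the solvent control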;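 note: AGP1-GFP fusion strain of S. cerevisiae within a five-strain barcoded multiplex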); conditions: 3 h, at 10 µM, stronger effect = higher value
# [7] = inhibitors of CD8+ T cell-vesicle binding, pilot screen, LFA-1/ICAM-1 modulator project, MLPCN validation set, flow cytometry (AID 2523;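 active = response below a set limit, under 55% cells CD8-positive and vesicle-bound, and CD8 cells' 90th-percentile brightness under 279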;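 for vesicle binding response: mean PE anti-B7-1 fluorescence of CD8+ cells relative to row control; 100% = QL9-loaded vesicles with DMSO vehicle in the same plate row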); conditions: 2C mouse CD8+ T cells, at 7 µM, stronger effect = lower value; double positive events: measured here: CD8+/vesicle+ event percentage
# [8] = target: Integrin beta-1 (Homo sapiens) + Integrin alpha-4 (Homo sapiens) (UniProt P13612+P05556); assay: inhibition of HUTS-21 binding to VLA-4, pilot screen, VLA-4 allosteric modulator project, U937 cells, HUTS-21 mAb, flow cytometry, validation set (AID 2674;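 active = inhibition above 50%, about 3 SD of the validation set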;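 note: antibody binding induced by the VLA-4 ligand LDV present at three times its Kd; 0% = LDV ligand with antibody and no compound and 100% = antibody without LDV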); conditions: HUTS-21 LIBS mAb binding, at 6.7 µM, stronger effect = higher value
# [9] = superoxide lowering in aged yeast cells, pilot screen, validation compound set (AID 2706;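 active = superoxide response below 65% of plate, a cut near 3 SD across the whole screen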;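 note: yeast exposed to compound for one week at 30 degrees C before staining; 100% = mean of all compound wells on the same plate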); conditions: S. cerevisiae aging, superoxide DHE fluorescence; at 10 µM; stronger effect = lower value
# [10] = target: Beta-adrenergic receptor kinase 1 (Homo sapiens) (UniProt P25098); assay: GRK2 binders displacing RNA aptamer, biochemical, validation, human GRK2, bead flow cytometry (AID 488806;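 active = aptamer binding inhibition above 30%, about 3 SD of noise from non-fluorescent compounds; inactive = inhibition at or below 30%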); conditions: bead-bound GRK2, FAM-aptamer displacement, at 10 µM, stronger effect = higher value
# [11] = target: Beta-2 adrenergic receptor (Homo sapiens) (UniProt P07550); assay: beta2AR agonists driving receptor internalization, pilot screen, cell-based, FAP fluorogen, flow cytometry, validation set (AID 504459;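 active = percent response above 42, roughly 3 SD of non-fluorescent test compounds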;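 note: agonist-driven loss of surface beta2AR via internalization measured by FAP dye flow cytometry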); conditions: Am2.2-beta2AR cells, FAP surface receptor flow cytometry; at 10 µM; stronger effect = higher value
# [12] = target: AP-2 complex subunit beta (Homo sapiens) (UniProt P63010); assay: inhibitors of arrestin peptide binding to AP2, pilot screen, biochemical, validation set, GST-AP2 beads, flow cytometry (AID 504541;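 active = inhibition above 54%, about 3 SD of non-fluorescent compounds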;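 note: AP2 carries R879A mutation and is captured from E. coli lysate; bead-bound FITC arrestin peptide fluorescence measuring arrestin peptide binding to AP2; 0% = DMSO wells and 100% = excess unlabeled arrestin peptide control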); conditions: FITC arrestin peptide, at 10 µM, stronger effect = higher value
# [13] = yeast V-ATPase proton transport modulators, S. cerevisiae, pHLuorin, HTS validation (AID 504600; in the data active = response above about 15%;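 note: plate controls were DMSO for no effect and reference compound for full effect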); conditions: S. cerevisiae pHLuorin cytosolic pH, at 10 µM, stronger effect = higher value
# [14] = test system: anti-desmoglein-3 scFv antibody binding to human DSG3; assay: inhibitors of anti-DSG3 scFv binding to DSG3, pilot screen, biochemical, validation compound set, bead-based, flow cytometry (AID 588368;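 active = binding below the plate cutoff, the plate median minus 3 SD, with a reading above zero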;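 note: signal is the median channel fluorescence of bead-bound GFP antibody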); conditions: Protein G beads, DSG3-Fc, scFv-GFP binding, at 10 µM, stronger effect = lower value
# [15] = test system: Botulinum neurotoxin type F light chain protease (Clostridium botulinum); assay: Botulinum neurotoxin type F light chain protease inhibition, multiplex microsphere flow cytometry, validation set (AID 588459); conditions: multiplex microsphere protease substrate cleavage assay, at 10 µM, stronger effect = higher value
# [16] = target: Botulinum neurotoxin type A (Clostridium botulinum) (UniProt P0DPI0); assay: BoNT/A light chain protease inhibitors, biochemical, multiplex microsphere flow cytometry, validation set (AID 588460); conditions: at 10 µM, stronger effect = higher value
# [17] = target: Lethal factor (Bacillus anthracis) (UniProt P15917); assay: Lethal factor protease inhibitors, Bacillus anthracis, multiplex microsphere cleavage assay, validation set (AID 588461); conditions: flow cytometry, at 10 µM, stronger effect = higher value
# [18] = inhibitors of fungal efflux pumps CDR1, CDR2, MDR1, pilot screen, validation compound set, multiplex, phenotypic (AID 588506;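 active = efflux inhibition above 0.42, the validation set average plus 4 SD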;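 note: Nile Red retained in cells so higher fluorescence means more efflux inhibition; 0 = negative control wells and 1 = enniatin B 25 µM full block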); conditions: S. cerevisiae pump-expressing triplex, Nile Red efflux flow cytometry; at 10 µM; stronger effect = higher value
# [19] = target: ATP-binding cassette sub-family B member 6 (Homo sapiens) (UniProt Q9NP58); assay: ABCB6 transporter inhibitors, pilot screen, K562-ABCB6 cells, flow cytometry, validation set (AID 588550;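 active = inhibition above the screen-wide mean plus 3 SD, about 51%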;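 note: 0% = DMSO wells and 100% = benzethonium chloride 70 µM positive control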); conditions: K562-ABCB6 porphyrin accumulation, 1 h, at 10 µM, stronger effect = higher value
# [20] = promoters of myeloid differentiation in arrested cells, primary screen, cell-based, GFP/MAC1 double positive, flow cytometry, validation set (AID 588685;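 active = differentiation response of at least 50%, scaled between solvent and reference control, from cells with both markers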;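 note: compound exposure lasts four days before antibody staining and flow analysis; 0% = DMSO wells and 100% = 5 µM fulvestrant positive control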); conditions: ER-HoxA9 marrow cells, stronger effect = higher value
# Beta-adrenergic receptor kinase 1 (Homo sapiens), sequence (P25098 whole entry, looked up): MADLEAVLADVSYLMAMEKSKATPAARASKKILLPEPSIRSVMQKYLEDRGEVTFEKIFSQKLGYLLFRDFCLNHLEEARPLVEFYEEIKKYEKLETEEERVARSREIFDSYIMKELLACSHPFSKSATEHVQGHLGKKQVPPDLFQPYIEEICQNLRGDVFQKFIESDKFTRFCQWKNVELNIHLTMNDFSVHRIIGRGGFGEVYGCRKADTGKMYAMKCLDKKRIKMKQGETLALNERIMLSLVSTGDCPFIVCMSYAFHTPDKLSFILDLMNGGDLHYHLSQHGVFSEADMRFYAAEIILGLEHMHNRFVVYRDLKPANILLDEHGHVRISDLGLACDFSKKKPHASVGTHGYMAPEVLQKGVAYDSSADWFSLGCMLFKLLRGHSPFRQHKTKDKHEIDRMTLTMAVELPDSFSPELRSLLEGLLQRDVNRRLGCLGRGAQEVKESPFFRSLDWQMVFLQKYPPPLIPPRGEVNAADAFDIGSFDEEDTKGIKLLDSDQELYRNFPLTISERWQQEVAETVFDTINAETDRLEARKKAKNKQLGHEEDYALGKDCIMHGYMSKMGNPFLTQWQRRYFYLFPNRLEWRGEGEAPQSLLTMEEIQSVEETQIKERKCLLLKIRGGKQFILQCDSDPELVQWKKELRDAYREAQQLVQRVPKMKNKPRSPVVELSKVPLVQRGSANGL
# AP-2 complex subunit beta (Homo sapiens), sequence (P63010 whole entry, looked up, one chain of several): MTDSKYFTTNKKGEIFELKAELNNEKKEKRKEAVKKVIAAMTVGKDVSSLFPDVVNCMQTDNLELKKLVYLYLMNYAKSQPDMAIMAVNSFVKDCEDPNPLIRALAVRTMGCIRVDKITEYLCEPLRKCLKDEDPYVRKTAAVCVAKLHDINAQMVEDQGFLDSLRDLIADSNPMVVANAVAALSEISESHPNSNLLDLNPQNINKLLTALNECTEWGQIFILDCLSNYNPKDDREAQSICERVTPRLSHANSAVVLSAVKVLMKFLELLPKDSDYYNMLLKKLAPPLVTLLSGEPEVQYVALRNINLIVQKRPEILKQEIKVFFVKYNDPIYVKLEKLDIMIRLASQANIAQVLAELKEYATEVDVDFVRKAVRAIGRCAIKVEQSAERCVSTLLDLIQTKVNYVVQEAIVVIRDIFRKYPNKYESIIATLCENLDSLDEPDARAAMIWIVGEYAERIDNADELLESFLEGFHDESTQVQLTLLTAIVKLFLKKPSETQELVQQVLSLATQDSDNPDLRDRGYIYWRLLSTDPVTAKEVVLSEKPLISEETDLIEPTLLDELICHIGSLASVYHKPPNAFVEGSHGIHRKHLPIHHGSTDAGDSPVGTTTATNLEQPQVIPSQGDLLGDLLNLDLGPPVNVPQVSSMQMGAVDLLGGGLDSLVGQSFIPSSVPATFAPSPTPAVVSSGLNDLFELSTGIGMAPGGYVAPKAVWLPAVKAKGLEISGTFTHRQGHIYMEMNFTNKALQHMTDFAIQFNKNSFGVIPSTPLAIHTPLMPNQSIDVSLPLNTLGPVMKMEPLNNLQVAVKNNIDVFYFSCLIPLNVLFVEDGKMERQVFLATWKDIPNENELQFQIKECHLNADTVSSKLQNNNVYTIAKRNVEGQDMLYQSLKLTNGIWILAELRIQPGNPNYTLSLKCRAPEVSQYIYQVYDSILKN
# Integrin beta-1 (Homo sapiens) + Integrin alpha-4 (Homo sapiens), sequence (P05556 whole entry, looked up): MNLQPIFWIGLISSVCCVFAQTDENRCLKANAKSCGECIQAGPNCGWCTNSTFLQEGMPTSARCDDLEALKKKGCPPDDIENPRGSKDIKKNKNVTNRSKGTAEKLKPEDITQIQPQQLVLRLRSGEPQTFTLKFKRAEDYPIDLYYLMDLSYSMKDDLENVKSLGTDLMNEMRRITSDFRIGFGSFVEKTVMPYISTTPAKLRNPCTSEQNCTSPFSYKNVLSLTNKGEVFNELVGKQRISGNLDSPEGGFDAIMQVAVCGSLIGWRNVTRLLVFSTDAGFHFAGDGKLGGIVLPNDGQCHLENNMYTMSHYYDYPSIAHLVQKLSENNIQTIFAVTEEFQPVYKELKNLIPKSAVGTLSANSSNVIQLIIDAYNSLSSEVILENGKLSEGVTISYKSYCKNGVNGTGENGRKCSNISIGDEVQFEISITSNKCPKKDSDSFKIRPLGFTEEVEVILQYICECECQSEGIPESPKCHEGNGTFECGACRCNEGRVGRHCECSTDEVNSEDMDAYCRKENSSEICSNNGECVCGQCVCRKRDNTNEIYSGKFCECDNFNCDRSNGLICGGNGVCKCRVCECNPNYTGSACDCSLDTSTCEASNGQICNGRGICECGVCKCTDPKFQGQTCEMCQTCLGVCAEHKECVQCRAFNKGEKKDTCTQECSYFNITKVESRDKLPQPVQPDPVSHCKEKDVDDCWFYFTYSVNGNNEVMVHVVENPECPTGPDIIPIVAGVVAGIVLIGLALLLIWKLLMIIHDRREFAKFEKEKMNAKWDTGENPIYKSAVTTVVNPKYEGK
# Integrin beta-1 (Homo sapiens) + Integrin alpha-4 (Homo sapiens), sequence (P13612 whole entry, looked up): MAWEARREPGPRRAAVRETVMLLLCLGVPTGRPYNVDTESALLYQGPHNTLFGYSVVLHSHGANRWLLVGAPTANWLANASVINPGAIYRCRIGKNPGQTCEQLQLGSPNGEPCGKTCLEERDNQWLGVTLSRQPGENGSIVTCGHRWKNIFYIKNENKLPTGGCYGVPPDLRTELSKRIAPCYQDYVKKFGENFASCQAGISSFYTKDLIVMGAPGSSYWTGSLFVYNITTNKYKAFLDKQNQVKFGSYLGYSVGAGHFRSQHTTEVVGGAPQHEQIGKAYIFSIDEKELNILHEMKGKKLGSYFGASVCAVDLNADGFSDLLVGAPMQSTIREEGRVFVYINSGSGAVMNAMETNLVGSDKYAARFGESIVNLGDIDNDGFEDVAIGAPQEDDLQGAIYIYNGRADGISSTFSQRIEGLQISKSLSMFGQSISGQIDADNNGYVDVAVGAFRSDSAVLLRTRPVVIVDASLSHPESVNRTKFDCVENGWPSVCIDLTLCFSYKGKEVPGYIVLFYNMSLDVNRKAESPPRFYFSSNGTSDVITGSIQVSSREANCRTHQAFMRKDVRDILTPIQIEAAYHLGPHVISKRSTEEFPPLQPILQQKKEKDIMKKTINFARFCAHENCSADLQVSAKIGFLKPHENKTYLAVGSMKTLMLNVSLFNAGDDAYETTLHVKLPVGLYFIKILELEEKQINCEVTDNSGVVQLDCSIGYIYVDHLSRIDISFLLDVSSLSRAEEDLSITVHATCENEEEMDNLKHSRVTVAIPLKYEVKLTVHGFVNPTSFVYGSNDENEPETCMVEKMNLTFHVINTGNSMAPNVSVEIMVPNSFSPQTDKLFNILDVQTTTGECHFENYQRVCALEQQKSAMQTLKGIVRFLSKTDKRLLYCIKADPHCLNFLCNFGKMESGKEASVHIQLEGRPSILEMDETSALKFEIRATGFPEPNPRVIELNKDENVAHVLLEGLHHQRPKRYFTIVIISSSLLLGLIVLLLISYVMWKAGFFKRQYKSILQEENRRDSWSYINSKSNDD
# ATP-binding cassette sub-family B member 6 (Homo sapiens), sequence (Q9NP58 whole entry, looked up): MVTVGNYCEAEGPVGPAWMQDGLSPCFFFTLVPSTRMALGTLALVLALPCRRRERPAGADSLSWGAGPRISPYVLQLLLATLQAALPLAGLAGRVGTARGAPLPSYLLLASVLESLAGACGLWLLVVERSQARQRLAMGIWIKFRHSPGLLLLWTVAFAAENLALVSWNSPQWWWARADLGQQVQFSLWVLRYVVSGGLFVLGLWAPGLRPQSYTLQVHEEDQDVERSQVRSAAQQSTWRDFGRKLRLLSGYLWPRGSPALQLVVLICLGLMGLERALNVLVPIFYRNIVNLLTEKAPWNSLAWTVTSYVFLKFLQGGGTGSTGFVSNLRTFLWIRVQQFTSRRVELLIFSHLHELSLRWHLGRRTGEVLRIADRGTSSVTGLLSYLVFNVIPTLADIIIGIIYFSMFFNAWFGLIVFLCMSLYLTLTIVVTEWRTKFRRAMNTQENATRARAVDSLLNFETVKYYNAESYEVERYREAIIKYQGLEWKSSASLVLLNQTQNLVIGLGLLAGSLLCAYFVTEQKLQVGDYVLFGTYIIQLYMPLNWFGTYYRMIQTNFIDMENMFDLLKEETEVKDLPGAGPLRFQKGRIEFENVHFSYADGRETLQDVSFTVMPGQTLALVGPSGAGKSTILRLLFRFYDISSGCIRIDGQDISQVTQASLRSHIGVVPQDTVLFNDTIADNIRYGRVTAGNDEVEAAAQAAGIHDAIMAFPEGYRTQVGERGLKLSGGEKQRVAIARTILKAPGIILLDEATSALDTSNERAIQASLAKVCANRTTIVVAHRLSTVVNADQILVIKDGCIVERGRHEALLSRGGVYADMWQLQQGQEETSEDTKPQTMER
# Beta-2 adrenergic receptor (Homo sapiens), sequence (P07550 whole entry, looked up): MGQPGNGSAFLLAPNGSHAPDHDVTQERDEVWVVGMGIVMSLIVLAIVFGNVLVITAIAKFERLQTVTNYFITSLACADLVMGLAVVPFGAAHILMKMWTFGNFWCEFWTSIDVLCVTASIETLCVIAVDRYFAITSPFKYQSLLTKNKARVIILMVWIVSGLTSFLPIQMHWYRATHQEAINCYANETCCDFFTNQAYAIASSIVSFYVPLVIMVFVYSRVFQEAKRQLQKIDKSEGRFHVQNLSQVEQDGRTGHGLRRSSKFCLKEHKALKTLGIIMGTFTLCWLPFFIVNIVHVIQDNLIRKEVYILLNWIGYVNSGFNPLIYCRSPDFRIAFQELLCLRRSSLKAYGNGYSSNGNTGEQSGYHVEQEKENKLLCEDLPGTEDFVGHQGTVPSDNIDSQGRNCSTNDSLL
# GTPase HRas (Homo sapiens), sequence (P01112 whole entry, looked up): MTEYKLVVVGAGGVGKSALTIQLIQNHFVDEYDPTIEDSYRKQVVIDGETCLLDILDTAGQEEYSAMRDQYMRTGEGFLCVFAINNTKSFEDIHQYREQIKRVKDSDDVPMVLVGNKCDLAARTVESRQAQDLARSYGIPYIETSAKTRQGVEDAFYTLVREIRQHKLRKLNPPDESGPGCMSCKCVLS
smiles,measurement,setting,value
O=c1[nH]c(=S)[nH]c(O)c1N=Nc1ccc(S(=O)(=O)N2CCc3ccccc32)cc1,"GTP binding, percent of control",[1],95.9%
COCCCn1c(N)c(C(=O)Nc2sc3c(c2C(=O)OC)CCCC3)c2nc3ccccc3nc21,"GTP binding, percent of control",[1],51.7%
C[C@H](O)[C@H]1CC[C@H]2[C@@H]3CCC4=CC(=O)CC[C@]4(C)[C@H]3CC[C@]12C,percent of DMSO control GFP,[2],98.9% (inactive)
same,GFP response vs DMSO,[3],103% (inactive)
same,percent response of DMSO control,[4],91.3% (inactive)
same,GFP response vs DMSO,[5],126% (inactive)
same,"GFP response, % of DMSO",[6],89.6% (inactive)
same,double positive events,[7],61%
same,vesicle binding response,[7],104% (inactive)
same,inhibition,[8],11% (inactive)
same,superoxide response (% of plate),[9],106% (inactive)
same,aptamer binding inhibition,[10],0% (inactive)
same,response,[11],-3.16% (inactive)
same,inhibition,[12],-3.68% (inactive)
same,response,[13],-6.77% (inactive)
same,binding (% of control),[14],102% (inactive)
same,inhibition,[15],-0.6% (inactive)
same,inhibition,[16],0.2% (inactive)
same,inhibition,[17],2.8% (inactive)
same,efflux inhibition (fraction of control),[18],-0.17 (inactive)
same,inhibition,[19],9% (inactive)
same,differentiation response,[20],-4.57% (inactive)
CC12CN3CC(C)(CN(C1)C31CCOCC1)C2=O,percent of DMSO control GFP,[2],92.6% (inactive)
same,GFP response vs DMSO,[3],145% (active)
same,percent response of DMSO control,[4],101% (inactive)
same,GFP response vs DMSO,[5],90.2% (inactive)
same,"GFP response, % of DMSO",[6],94.5% (inactive)
same,double positive events,[7],65.1%
same,vesicle binding response,[7],166% (inactive)
same,inhibition,[8],5.49% (inactive)
same,superoxide response (% of plate),[9],90% (inactive)
same,aptamer binding inhibition,[10],2% (inactive)
same,response,[11],3.7% (inactive)
same,inhibition,[12],40.7% (inactive)
same,response,[13],-6.81% (inactive)
same,binding (% of control),[14],100% (inactive)
same,inhibition,[15],1.2% (inactive)
same,inhibition,[16],0.1% (inactive)
same,inhibition,[17],-2.4% (inactive)
same,efflux inhibition (fraction of control),[18],-0.09 (inactive)
same,inhibition,[19],13% (inactive)
same,differentiation response,[20],-2.46% (inactive)
CC[C@@H]1C(=O)OC[C@@H]1Cc1cncn1C,percent of DMSO control GFP,[2],89.8% (inactive)
same,GFP response vs DMSO,[3],144% (active)
same,percent response of DMSO control,[4],112% (inactive)
same,GFP response vs DMSO,[5],88% (inactive)
same,"GFP response, % of DMSO",[6],86.3% (inactive)
same,double positive events,[7],65.5% and 68.4%
same,vesicle binding response,[7],171% (inactive) and 339% (inactive)
same,inhibition,[8],13.2% (inactive) and 5.49% (inactive)
same,superoxide response (% of plate),[9],82.6% (inactive) and 106% (inactive)
same,aptamer binding inhibition,[10],7% (inactive) and 4% (inactive)
same,response,[11],1.92% (inactive) and 3.7% (inactive)
same,inhibition,[12],14.2% (inactive) and -5.27% (inactive)
same,response,[13],-2.39% (inactive) and 0.38% (inactive)
same,binding (% of control),[14],104% (inactive) and 95.6% (inactive)
same,inhibition,[15],-1.2% (inactive) and -3.1% (inactive)
same,inhibition,[16],-0.7% (inactive) and 0.7% (inactive)
same,inhibition,[17],-1.2% (inactive) and 7% (inactive)
same,efflux inhibition (fraction of control),[18],0.16 (inactive) and 0.05 (inactive)
same,inhibition,[19],3% (inactive) and 12% (inactive)
same,differentiation response,[20],14.7% (inactive) and 20.5% (inactive)
CCCCN1C(=O)/C(=C\c2ccco2)C(=O)N(CCc2ccccc2)C1=O,"GTP binding, percent of control",[1],131%
CCn1nc(/C=C/c2ccccc2)nc2c(=O)n(C)c(=O)nc1-2,"GTP binding, percent of control",[1],76.7%
CC(Oc1ccc(-c2ccccc2)cc1)C(=O)O (configuration not stated),"GTP binding, percent of control",[1],172%
Cc1nn(Cc2ccccc2)c(Cl)c1C(=O)O,"GTP binding, percent of control",[1],86.7%
O=C(O)c1cn(Cc2ccc(Br)cc2)c2ccccc12,"GTP binding, percent of control",[1],104%
Cc1cc(OCc2cc(C(=O)O)oc2C)c2c3c(c(=O)oc2c1)CCCC3,percent of DMSO control GFP,[2],104% (inactive)
same,GFP response vs DMSO,[3],97.2% (inactive)
same,percent response of DMSO control,[4],114% (inactive)
same,GFP response vs DMSO,[5],96.6% (inactive)
same,"GFP response, % of DMSO",[6],101% (inactive)
same,double positive events,[7],66.4%
same,vesicle binding response,[7],282% (inactive)
same,inhibition,[8],7.85% (inactive)
same,superoxide response (% of plate),[9],90.3% (inactive)
same,aptamer binding inhibition,[10],4% (inactive)
same,response,[11],-5.78% (inactive)
same,inhibition,[12],-4.24% (inactive)
same,response,[13],-0.71% (inactive)
same,binding (% of control),[14],97.1% (inactive)
same,inhibition,[15],-2% (inactive)
same,inhibition,[16],-0.5% (inactive)
same,inhibition,[17],-8.8% (inactive)
same,efflux inhibition (fraction of control),[18],-0.01 (inactive)
same,inhibition,[19],6% (inactive)
same,differentiation response,[20],6.11% (inactive)
C[C@]12CCC(=O)C=C1CCC1C2CC[C@@]2(C)C1CC[C@@]2(O)CC#N (some centres not stated),percent of DMSO control GFP,[2],99.8% (inactive)
same,GFP response vs DMSO,[3],105% (inactive)
same,percent response of DMSO control,[4],101% (inactive)
same,GFP response vs DMSO,[5],90.7% (inactive)
same,"GFP response, % of DMSO",[6],98% (inactive)
same,double positive events,[7],71.1%
same,vesicle binding response,[7],961% (inactive)
same,inhibition,[8],12% (inactive)
same,superoxide response (% of plate),[9],95.6% (inactive)
same,aptamer binding inhibition,[10],5% (inactive)
same,response,[11],-3.28% (inactive)
same,inhibition,[12],-0.45% (inactive)
same,response,[13],-1.52% (inactive)
same,binding (% of control),[14],97.9% (inactive)
same,inhibition,[15],3.3% (inactive)
same,inhibition,[16],-0.9% (inactive)
same,inhibition,[17],-2.6% (inactive)
same,efflux inhibition (fraction of control),[18],-0.07 (inactive)
same,inhibition,[19],8% (inactive)
same,differentiation response,[20],11% (inactive)
COc1ccc(NC2=NCC(C)S2)cc1 (configuration not stated),percent of DMSO control GFP,[2],103% (inactive)
same,GFP response vs DMSO,[3],101% (inactive)
same,percent response of DMSO control,[4],109% (inactive)
same,GFP response vs DMSO,[5],89.3% (inactive)
same,"GFP response, % of DMSO",[6],96% (inactive)
same,double positive events,[7],69.5%
same,vesicle binding response,[7],150% (inactive)
same,inhibition,[8],11% (inactive)
same,superoxide response (% of plate),[9],101% (inactive)
same,aptamer binding inhibition,[10],2% (inactive)
same,response,[11],5.38% (inactive)
same,inhibition,[12],5.98% (inactive)
same,response,[13],4.39% (inactive)
same,binding (% of control),[14],100% (inactive)
same,inhibition,[15],-2.8% (inactive)
same,inhibition,[16],0.2% (inactive)
same,inhibition,[17],-2.7% (inactive)
same,efflux inhibition (fraction of control),[18],0.195 (inactive)
same,inhibition,[19],0% (inactive)
same,differentiation response,[20],-3.11% (inactive)
